Reference: PubChem BioAssay AID743463 (Broad Institute, 2014)
The list shows a part of the results. Results filed as inconclusive are left out. The source made the active and inactive calls.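 The calls were made as follows: active = dose curves showing G6PC suppression whose half-maximal dose is at most twice the top valid dose; inconclusive = flat curves with moderate negative activity, or unreliable fits; inactive = the rest.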

Assay: suppressors of forskolin-stimulated G6PC mRNA, dose response, PGC-1a acetylation activator project, cell-based, hepatocytes, RT-qPCR, cherry-picked samples (AID 743463);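 also: G6PC expression relative to GAPDH housekeeping gene as delta delta Ct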

| SMILES | outcome |
| --- | --- |
| COc1ccc(-n2nnnc2CNC(=O)c2ccc3ccccc3c2)cc1 | inactive |
| CCC(C)(C)n1nnnc1C(c1ccccc1OC)N1CCSCC1 (stereo not given) | inactive |
| Cc1cc(C(=O)NNS(=O)(=O)c2ccccc2C(F)(F)F)nn1C(C)(C)C | inactive |
| CCOC(=O)c1c(NC(=O)CSc2cn(CC)c3ccccc23)sc2c1CCC2 | inactive |
| CCOc1ccccc1CN1CCN(C2CCC2)CC1CCO (stereo not given) | inactive |
| Cc1ccc(S(=O)(=O)Nc2ccc3c(c2)C(=O)N([C@@H](C)CO)C[C@@H](C)[C@H](CN(C)C(=O)Nc2cccc4ccccc24)OCCCC[C@H](C)O3)cc1 | inactive |
| COc1ccc(Nc2nnc(C)c3ccccc23)cc1 | inactive |
| Cc1ccc(OCC(=O)NCCCNC(=O)c2cccnc2)cc1C | inactive |
| Cc1cc(C)c2c(-n3cccc3)c(C(=O)NNS(=O)(=O)c3ccc(F)cc3)sc2n1 | inactive |
| O=C(NCc1ccccc1)C(c1ccccc1)N(C(=O)c1csnn1)c1ccc(F)cc1 (stereo not given) | inactive |
| CCOC(=O)c1c(-c2ccc(C)cc2C)csc1NC(=O)CSc1nnnn1C | inactive |
| CCCCC(=O)Nc1ccc(C(=O)NCCCn2ccnc2)cc1 | inactive |
| O=C(NCCC1CCCCN1S(=O)(=O)c1cccs1)C(=O)Nc1ccc(F)cc1F (stereo not given) | inactive |
| O=S(=O)(NCc1ccccc1Br)c1ccccc1Br | inactive |
| CC(C)CCNc1nc(N2CCCC2)c2c(c1C#N)CCN(C)C2 | inactive |
